Assay results published in PMC13494018.
Values without a mark were called inactive. No rule for the calls is given here.

B1: design_603_0b98da89-d791-4423-9b2d-fd1b7292da18_1249_dldesign_0_cycle1_af2pred (protein)
chain: AEASKQAAKEIAATVRKLGEKVPEAAPLAEEAAKAVEAAAGEAPEKIAAVAIAALKEIGEKVPEATSLANEARAEARGIAHEAKK
B2: design_603_0b98da89-d791-4423-9b2d-fd1b7292da18_1252_dldesign_0_cycle1_af2pred (protein)
chain: AKEVVKKAKAEAKKLGEKAAAAETLEEAKKLVKELRKEAEKQAKEMKKAGAPEKDIKEVLTTAAELGAEALAEVRS
B3: design_603_0b98da89-d791-4423-9b2d-fd1b7292da18_1363_dldesign_0_cycle1_af2pred (protein)
chain: EEEERKSRQAYGKALSLIELARHAAKADPKAYPLALKYIEKAKELAEEASEELKKEVLEEAEEAEKEVLELGKK
B4: design_603_0b98da89-d791-4423-9b2d-fd1b7292da18_1380_dldesign_0_cycle1_af2pred (protein)
chain: GEEVAKVLEKNAEIAREGDAEEAIAALKEAAKELNKYHKLQPYAERLEFLAEELKKNKADPEKAAAIAKYGAELLKKAAEVAK
B5: design_603_0b98da89-d791-4423-9b2d-fd1b7292da18_1486_dldesign_0_cycle1_af2pred (protein)
chain: MSIELLAEAARAAVRIARALGEAEDVETAVAFRDKAIEAAAEDEEMAKKIIAAAKEVEDPATALAAARAALAAVEAFAA
B6: design_603_0b98da89-d791-4423-9b2d-fd1b7292da18_1531_dldesign_0_cycle1_af2pred (protein)
chain: SEAKEEAKKALERLKKVRERAKEEAPLLTPEERKELSELLAKAREYLNLALVSKDEKEAKKYVEKGKEYLEKAEKLIEKAKAKA
B7: design_603_0b98da89-d791-4423-9b2d-fd1b7292da18_1535_dldesign_0_cycle1_af2pred (protein)
chain: MEEKYLKEAEKLLEEGKKEIERAGKEEGAEAAKEVGKKYLEKLTEVAKKLSPEKEGEVLLKFKKESMKIIKEAEEREK
B8: design_603_0b98da89-d791-4423-9b2d-fd1b7292da18_1568_dldesign_0_cycle1_af2pred (protein)
chain: DEELKKEAKEEIKKAAEKGIAAAKAGNILEAQFYAVEAREIGREYAKKIKNKELAKEVKEYAKKQAEKIRAEAAKVLAA
B9: design_603_0b98da89-d791-4423-9b2d-fd1b7292da18_1699_dldesign_0_cycle1_af2pred (protein)
chain: MTDLEIVEENIKEAREEFARDPRLGLAVARATVSTAKAMSKKSEEGKKALEKAKAFLEELEAEYRARLAAAAAAAAAAE
B10: design_603_0b98da89-d791-4423-9b2d-fd1b7292da18_1770_dldesign_0_cycle1_af2pred (protein)
chain: DLEEVKKKASELLFKAIDLVSSGEKEEEGEKAIEEAKKILLSYGKEHPEYAKEMEEGAKKVESVYESAKKAAK
B11: design_603_0b98da89-d791-4423-9b2d-fd1b7292da18_1818_dldesign_0_cycle1_af2pred (protein)
chain: AEEKIKEGEEKAKKFVEKAKELAKEGKYNAALGYVEAAKDVAKEIEKLSEEGKEVGKKIKEEAEKAEKIVKEKEKEKKELEE
B12: design_603_0b98da89-d791-4423-9b2d-fd1b7292da18_1943_dldesign_0_cycle1_af2pred (protein)
chain: PPADELLALADKKAEEVEKKIEEAAEYGKKSGDKEKALKLIDEVLKEAEKEAEELIAKPETRAAGVILRNEAEVMAKNAKEKLLK
B13: design_603_0b98da89-d791-4423-9b2d-fd1b7292da18_1956_dldesign_0_cycle1_af2pred (protein)
chain: VTRAELAALAHEVQEAANEVYFEAKKSKNTEKLQALAREAKALVKQAASADPETALALLKEAQALVDEAKKILEKEKKE
B14: design_603_0b98da89-d791-4423-9b2d-fd1b7292da18_2015_dldesign_0_cycle1_af2pred (protein)
chain: KETAEELLENARKLAEKAGELVGPELLEVMEKMIEAAKKEDGKKEIEELAKEALELAKKAGVPEAAEYIHQAKADAYAANVFRK
B15: design_603_0b98da89-d791-4423-9b2d-fd1b7292da18_2026_dldesign_0_cycle1_af2pred (protein)
chain: SSMKEEEIKEMEKAAKKAAELLDDEEAAKKLLEAVKLAIEDPKEGTKKLREIAKEIGAKGSEEVKKALEEAVHAALRYRAI
B16: design_603_0b98da89-d791-4423-9b2d-fd1b7292da18_2081_dldesign_0_cycle1_af2pred (protein)
chain: AEEAEKKVKELAKKAEEAFRRAREAGAKAVEKDPSVAKRASELVHQAAQYRAEAKAAKDPEEAKEALKKAEKAREELEKLAKA
B17: design_603_0b98da89-d791-4423-9b2d-fd1b7292da18_2150_dldesign_0_cycle1_af2pred (protein)
chain: HERFKYAASAETIAEQVEETAKIYGDEELKEAAKKIKEAAKEAEKSEDAEEAKKAYEKAKEIRKKARKELKAKKA
B18: design_603_0b98da89-d791-4423-9b2d-fd1b7292da18_2177_dldesign_0_cycle1_af2pred (protein)
chain: MKALEEAEEFAKKMIEEAKKWGEAEADVAKVLGKSLLEAVEKTLKEKNEEAALAVAKEGKEKAKKIMDRIKEDIERAKKS
B19: design_603_0b98da89-d791-4423-9b2d-fd1b7292da18_2191_dldesign_0_cycle1_af2pred (protein)
chain: MEEAKKKAEELIKRAKEHVEKARKIAKEGGSTMEAMLHILEAEADAREALKIGEKYPELKEMAEEAKEYVKKTRKEIKAILKA

Target: VTCN1, Q7Z7D3
Sequence (Q7Z7D3 whole entry): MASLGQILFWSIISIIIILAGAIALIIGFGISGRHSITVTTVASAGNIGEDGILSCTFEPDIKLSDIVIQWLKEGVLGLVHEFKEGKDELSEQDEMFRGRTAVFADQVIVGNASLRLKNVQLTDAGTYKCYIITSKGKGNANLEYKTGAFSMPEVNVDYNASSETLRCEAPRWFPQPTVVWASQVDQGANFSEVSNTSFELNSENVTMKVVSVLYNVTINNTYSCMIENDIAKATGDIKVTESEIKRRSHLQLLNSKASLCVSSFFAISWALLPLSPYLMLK

Row | Binder | binding in a display sort
1 | B1 | not found
2 | B2 | not found
3 | B3 | not found
4 | B4 | not found
5 | B5 | not found
6 | B6 | not found
7 | B7 | not found
8 | B8 | not found
9 | B9 | not found
10 | B10 | not found
11 | B11 | not found
12 | B12 | not found
13 | B13 | not found
14 | B14 | not found
15 | B15 | not found
16 | B16 | not found
17 | B17 | not found
18 | B18 | not found
19 | B19 | not found
